Data: PubChem BioAssay (NCI)
“And” between values parts separate entries of the source, which are not always exact repeats. Equal values may be shown once. The panel holds about 83,000 compounds, 20% with a hit somewhere; the sample as a whole holds those more often.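 Note: values are percent growth. 100 is the growth of untreated cells, values between 100 and 0 indicate rising inhibition; between -100 and 0 indicates cell death.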 The source made the active and inactive calls. Rule for the calls: active = growth percent below 10; inactive = the rest.

tested on: MDA-MB-468 breast; test: NCI-60 one-dose screen, 48 h (100 = growth as untreated, 0 = no growth, -100 = all killed); conditions: 10 µM unless noted

Compound | growth
CCN1CCN(CC(=O)Nc2nc3ccc(NCc4ccc(Cl)cc4)cc3s2)CC1 | 47.8% (inactive)
COc1ccc(OC)c(C(=O)Nc2cccc(-c3cc(=O)c4ccccc4o3)c2)c1 | 92.9% (inactive)
NC(=O)Nc1ccc(-n2cnc3cc(-c4ccc(O)cc4)ccc32)cc1 | 129% (inactive)
O=C(COc1ccc(C2SCC(=O)N2c2ccc(F)cc2)cc1)c1ccccc1 (centres undefined) | 89.1% (inactive)
COc1ccc(/C(C#N)=C/c2ccccn2)cc1 | 89% (inactive) and 82% (inactive)
CSc1nc2sc3c(c2c(=O)n1-c1ccc([N+](=O)[O-])cc1)CCCCC3 | 83% (inactive)
COC(=O)[C@H]1Cc2c([nH]c3ccccc23)[C@@H](c2cccs2)N1 | 101% (inactive)
C[C@H](CCC[C@H](C)OS(=O)(=O)c1ccccc1)OS(=O)(=O)c1ccccc1 | 110% (inactive)
O=C(CS)Nc1ccc2ccccc2c1 | 108% (inactive)
CCOC(=O)Cc1cnn(C)c1NC(=O)c1ccc(Cl)cc1NC(C)=O | 89.9% (inactive)
C=CC(=O)Nc1ccc2ncnc(Nc3cccc(NS(=O)(=O)CCC)c3Cl)c2c1 | -31.9% (active)
O=C(Nc1cccc(Cl)c1)c1cc(N=Nc2ccc([N+](=O)[O-])cc2Cl)ccc1O | 67.8% (inactive)
Nc1ccc(Cl)c2c(=O)c3ccccc3[nH]c12 | 34% (inactive)
O=C(CCn1cc[n+](CC(=O)c2ccc(-c3ccccc3)cc2)c1)Nc1cccc2cccnc12 | -16.8% (active)
CC(=O)Nc1ccc(-n2cnc3cc(-c4ccc(OCCN5CCCCC5)cc4)ccc32)cc1 | 115% (inactive)
COc1ccc(/C(C)=N/NC(=O)c2ccc(S(C)(=O)=O)cc2)cc1OC | 95.7% (inactive)
COc1ccccc1N=Nc1c(O)ccc2cc(S(=O)(=O)O)ccc12 | 111% (inactive)
C1=C2CNCC3=Cc4ccc5ccccc5c4OC23Oc2c1ccc1ccccc21 | 50.4% (inactive)
CC12CCC(CC1)C(C)(C)O2 | 108% (inactive)
O=C(O)[C@@H]1[C@H]2C[C@H]3c4[nH]c5ccccc5c4CCN3C[C@@H]2CC[C@@H]1O | 104% (inactive)

Compound | growth
CCN1C(=S)N(CC)C2C1NC(=S)N2/N=C/C=C/c1ccccc1OC (centres undefined) | 9.04% (active)
CC(C)[N+]1(C)C2CC[C@@H]1CC(OC(=O)C(CO)c1ccccc1)C2 (some centres undefined) | 109% (inactive)
COC(=O)c1cncc(C(=O)Nc2ccc(-n3cnc4ccccc43)cc2)c1 | 101% (inactive)
CC(=O)Oc1ccc(CCN2C(=O)CSC2=S)cc1 | -12.9% (active)
C/C(=N/Nc1nc(N/N=C(/C)c2ccc([N+](=O)[O-])cc2)nc(N2CCOCC2)n1)c1ccc([N+](=O)[O-])cc1 | 79.7% (inactive)
COc1cccc(NC(=O)c2sc3nc(C)c(C(C)=O)cc3c2N)c1 | -14.8% (active)
CCN(CC)CCN1C(=O)c2c(c3c4cccnc4[nH]c3c3ccc4ccccc4c23)C1=O | 63.3% (inactive)
N#C/C(=C1C=C/C(=N\O)C(Cl)=C\1)c1ccccc1 | 41.2% (inactive)
CN1CCn2c(c(Sc3ccc(C(=O)NO)cc3)c3ccccc32)C1=O | -39.2% (active)
CCSc1nc(-c2cccs2)n2nc(-c3ccco3)cc2n1 | -37.1% (active)
Cc1cccc2c1O/C(=C\c1ncc([N+](=O)[O-])n1C)C2=O | -12.6% (active)
COc1ccc2cc(-c3ccc(-c4ccc(C(=N)N)s4)s3)ccc2c1 | -51.7% (active)
CSc1nc2c(c(=O)n1C)N=C1c3ccccc3C(=O)C1C(c1ccccc1)N2 (centres undefined) | 54.8% (inactive)
CCCCN(CC)CC(CC)Nc1cc(OC)cc2cccnc12 (centres undefined) | 119% (inactive)
COc1cc(CNC(=O)CSc2nc3ccccc3c(=O)n2Cc2cc(OC)c(OC)c(OC)c2)cc(OC)c1OC | 91.7% (inactive)
CC(C)(C)c1cc(/C=N\NC(=O)/C=C/C=C/c2ccc3c(c2)OCO3)c(O)c(C(C)(C)C)c1 | 70.7% (inactive)
CCn1c(SCC(=O)Nc2cc(C(F)(F)F)ccc2Cl)nc2ccccc2c1=O | 50.3% (inactive)
CC/C(=C(/c1ccc(Cl)cc1)c1ccc(OCCN2CCCCC2)cc1)c1ccc(OC)cc1 | 26.5% (inactive)
CCC(CCCN(CC)CCc1ccccc1)OC(=O)c1cc(OC)c(OC)c(OC)c1 (centres undefined) | 93.1% (inactive)
